Test results from PubChem BioAssay (EPA / NIEHS).
Active and inactive are the calls of the source. The calls were made as follows: active = hit-call score of the fitted dose curve at least 0.9, where 1 is the maximum; inactive = score below 0.9.

Assays:
[1] = read-out: Macrophage colony-stimulating factor (MCSF), CSF1 (gene 1435); assay: BSK_hDFCGF_MCSF: BioMAP Diversity Plus: hDFCGF Assay for Macrophage colony-stimulating factor (MCSF) Biomarker Activity (AID 2283060); details: primary human foreskin fibroblasts; actives raise or lower the signal
How it was run: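 fibroblasts (human foreskin, primary), 24 h post-dose; M-CSF by ELISA; bidirectional fit, DMSO = baseline.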

[2] = BSK_hDFCGF_SRB: Viability Assessment in the BioMAP Diversity Plus: hDFCGF Assay (AID 2283061); details: primary human foreskin fibroblasts;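 also: cells exposed to compound for 24 h before the read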
How it was run: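 SRB-based viability read on primary human skin fibroblasts at 24 h: TCA fixation, 0.1% dye, 560 nm. Gain or loss of signal is fitted against the DMSO negative control.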

[3] = read-out: TIMP metallopeptidase inhibitor 1 (TIMP1), TIMP1 (gene 7076); assay: BSK_hDFCGF_TIMP1: BioMAP Diversity Plus: hDFCGF Assay for TIMP metallopeptidase inhibitor 1 (TIMP1) Biomarker Activity (AID 2283062); details: primary human foreskin fibroblasts; actives raise or lower the signal
How it was run: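 Bidirectional curve fitting against DMSO baseline yielded this endpoint, based on ELISA detection of TIMP-1 in primary human foreskin fibroblasts exposed to compound for 24 h.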

[4] = read-out: Monokine induced gamma interferon (MIG), CXCL9 (gene 4283); assay: BSK_hDFCGF_MIG: BioMAP Diversity Plus: hDFCGF Assay for Monokine induced gamma interferon (MIG) Biomarker Activity (AID 2283063); details: primary human foreskin fibroblasts; actives raise or lower the signal
How it was run: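 Endpoint derived by bidirectional fitting relative to DMSO; MIG quantified via ELISA in primary human foreskin fibroblasts harvested 24 h after dosing.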

[5] = read-out: Matrix Metallopeptidase 1 (MMP1), MMP1 (gene 4312); assay: BSK_hDFCGF_MMP1: BioMAP Diversity Plus: hDFCGF Assay for Matrix Metallopeptidase 1 (MMP1) Biomarker Activity (AID 2283064); details: primary human foreskin fibroblasts; actives raise or lower the signal
How it was run: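 Primary human foreskin fibroblasts exposed to chemicals for 24 h; MMP1 measured by ELISA. Cytotoxicity tracked by SRB staining in parallel cultures; bidirectional fit relative to DMSO.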

[6] = read-out: Vascular cell adhesion molecule 1 (VCAM1), VCAM1 (gene 7412); assay: BSK_hDFCGF_VCAM1: BioMAP Diversity Plus: hDFCGF Assay for Vascular cell adhesion molecule 1 (VCAM1) Biomarker Activity (AID 2283065); details: primary human foreskin fibroblasts; actives raise or lower the signal
How it was run: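 Measured after 24 h chemical treatment of primary human skin fibroblasts, VCAM-1 was detected by ELISA and concentration-response analysed in both directions versus DMSO vehicle.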

[7] = read-out: Plasminogen activator inhibitor-1 (PAI1), SERPINE1 (gene 5054); assay: BSK_hDFCGF_PAI1: BioMAP Diversity Plus: hDFCGF Assay for Plasminogen activator inhibitor-1 (PAI1) Biomarker Activity (AID 2283066); details: primary human foreskin fibroblasts; actives raise or lower the signal
How it was run: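 Human foreskin fibroblast primary cells, 24 h chemical exposure; PAI-1 measured by ELISA. Bidirectional fitting relative to DMSO; parallel cultures stained with SRB for total protein to flag overt cytotoxicity.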

[8] = read-out: Intercellular Adhesion Molecule 1 (ICAM1), ICAM1 (gene 3383); assay: BSK_KF3CT_ICAM1: BioMAP Diversity Plus: KF3CT Assay for Intercellular Adhesion Molecule 1 (ICAM1) Biomarker Activity (AID 2283067); details: primary human keratinocytes with fibroblasts; actives raise or lower the signal
How it was run: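 Bidirectional curve fitting against a DMSO baseline was applied to ICAM-1 ELISA signal from primary human skin co-cultures harvested 24 h after treatment, with SRB staining of parallel wells for overt cytotoxicity.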

[9] = read-out: Interferon-gamma inducible Protein 10 (IP10), CXCL10 (gene 3627); assay: BSK_KF3CT_IP10: BioMAP Diversity Plus: KF3CT Assay for Interferon-gamma inducible Protein 10 (IP10) Biomarker Activity (AID 2283068); details: primary human keratinocytes with fibroblasts; actives raise or lower the signal
How it was run: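 In a primary skin co-culture of keratinocytes and fibroblasts, IP-10 is quantified by ELISA at 24 h after dosing. SRB staining of parallel wells monitors overt toxicity. Curves are fitted both directions against DMSO.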

[10] = BSK_KF3CT_SRB: Viability Assessment in the BioMAP Diversity Plus: KF3CT Assay (AID 2283069); details: primary human keratinocytes with fibroblasts;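 also: total protein by sulforhodamine B staining as a cytotoxicity measure; read 24 h after compound addition; fitted for both signal gain and loss against DMSO baseline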
How it was run: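 Human keratinocyte and foreskin fibroblast co-culture exposed to chemical for 24 h. Total protein measured in parallel cultures by 0.1% sulforhodamine B staining after 10% TCA fixation, read at 560 nm; bidirectional fit relative to DMSO.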

[11] = read-out: Interleukin-1 alpha (IL1a), IL1A (gene 3552); assay: BSK_KF3CT_IL1a: BioMAP Diversity Plus: KF3CT Assay for Interleukin-1 alpha (IL1a) Biomarker Activity (AID 2283070); details: primary human keratinocytes with fibroblasts; actives raise or lower the signal
How it was run: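 Primary human keratinocyte plus foreskin fibroblast co-culture, dosed and measured at 24 h in 96-well plates. IL-1a level quantified by ELISA; bidirectional fit relative to DMSO.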

[12] = read-out: TIMP metallopeptidase inhibitor 2 (TIMP2), TIMP2 (gene 7077); assay: BSK_KF3CT_TIMP2: BioMAP Diversity Plus: KF3CT Assay for TIMP metallopeptidase inhibitor 2 (TIMP2) Biomarker Activity (AID 2283071); details: primary human keratinocytes with fibroblasts; actives raise or lower the signal
How it was run: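 Co-culture of human primary keratinocytes and foreskin fibroblasts, measured 24 h after chemical dosing. TIMP-2 quantified by ELISA and fitted in both directions relative to DMSO. Cytotoxicity checked in parallel cultures by SRB total-protein staining.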

[13] = read-out: C-C motif chemokine 2 (Homo sapiens) (UniProt P13500); assay: BSK_KF3CT_MCP1: BioMAP Diversity Plus: KF3CT Assay for Monocyte Chemoattractant Protein 1 (MCP1/CCL2) Biomarker Activity (AID 2283073); details: primary human keratinocytes with fibroblasts; actives raise or lower the signal
How it was run: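 Biomarker MCP-1 is measured by ELISA in primary human keratinocytes co-cultured with foreskin fibroblasts, 24 h after chemical treatment; DMSO serves as the negative control and activity baseline.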

[14] = read-out: Matrix Metallopeptidase 9 (MMP9), MMP9 (gene 4318); assay: BSK_KF3CT_MMP9: BioMAP Diversity Plus: KF3CT Assay for Matrix Metallopeptidase 9 (MMP9) Biomarker Activity (AID 2283074); details: primary human keratinocytes with fibroblasts; actives raise or lower the signal
How it was run: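 Human keratinocyte and foreskin fibroblast co-culture exposed to chemicals for 24 h; MMP9 biomarker measured by ELISA, bidirectional fitting relative to DMSO; cytotoxicity tracked by SRB total protein staining in parallel cultures.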

[15] = read-out: urokinase plasminogen activator (uPA), PLAU (gene 5328); assay: BSK_KF3CT_uPA: BioMAP Diversity Plus: KF3CT Assay for urokinase plasminogen activator (uPA) Biomarker Activity (AID 2283075); details: primary human keratinocytes with fibroblasts; actives raise or lower the signal
How it was run: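 Primary human keratinocyte/foreskin fibroblast co-culture exposed to chemical; uPA measured by ELISA at 24 h. Bidirectional fit versus DMSO, with parallel SRB total-protein staining for cytotoxicity.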

CD40, CD40 (gene 958) = assay: BSK_LPS_CD40: BioMAP Diversity Plus: LPS Assay for CD40 Biomarker Activity (AID 2283076); details: primary human HUVEC with PBMC; actives raise or lower the signal
How it was run: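 Using a multiplexed primary human co-culture (umbilical vein endothelium plus PBMC), CD40 was read by ELISA 24 h after dosing, with cytotoxicity tracked by sulforhodamine B staining of parallel cultures and activity fitted bidirectionally versus DMSO.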

[16] = read-out: E-selectin (Homo sapiens) (UniProt P16581); assay: BSK_LPS_Eselectin: BioMAP Diversity Plus: LPS Assay for Eselectin Biomarker Activity (AID 2283077); details: primary human HUVEC with PBMC; actives raise or lower the signal
How it was run: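 Dose chemical onto LPS-driven HUVEC/PBMC co-culture; after 24 h, run ELISA for E-selectin; fit up- and down-going responses relative to DMSO control.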

[17] = read-out: Interleukin-8 (IL8), CXCL8 (gene 3576); assay: BSK_LPS_IL8: BioMAP Diversity Plus: LPS Assay for Interleukin-8 (IL8) Biomarker Activity (AID 2283078); details: primary human HUVEC with PBMC; actives raise or lower the signal
How it was run: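 In this LPS system, chemical-treated human umbilical vein endothelium/PBMC co-cultures were harvested at 24 h for IL-8 ELISA.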

[18] = read-out: Transforming growth factor beta 1 (TGFb1), TGFB1 (gene 7040); assay: BSK_KF3CT_TGFb1: BioMAP Diversity Plus: KF3CT Assay for Transforming growth factor beta 1 (TGFb1) Biomarker Activity (AID 2283072); details: primary human keratinocytes with fibroblasts; actives raise or lower the signal
How it was run: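 Human keratinocyte/foreskin fibroblast co-culture; TGF-b1 measured by ELISA 24 h after dosing, fitted bidirectionally versus DMSO. Cytotoxicity checked in parallel cultures by total protein (SRB staining, 560 nm).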

Measured: outcome

Chain of E-selectin (Homo sapiens) (P16581 whole entry, looked up): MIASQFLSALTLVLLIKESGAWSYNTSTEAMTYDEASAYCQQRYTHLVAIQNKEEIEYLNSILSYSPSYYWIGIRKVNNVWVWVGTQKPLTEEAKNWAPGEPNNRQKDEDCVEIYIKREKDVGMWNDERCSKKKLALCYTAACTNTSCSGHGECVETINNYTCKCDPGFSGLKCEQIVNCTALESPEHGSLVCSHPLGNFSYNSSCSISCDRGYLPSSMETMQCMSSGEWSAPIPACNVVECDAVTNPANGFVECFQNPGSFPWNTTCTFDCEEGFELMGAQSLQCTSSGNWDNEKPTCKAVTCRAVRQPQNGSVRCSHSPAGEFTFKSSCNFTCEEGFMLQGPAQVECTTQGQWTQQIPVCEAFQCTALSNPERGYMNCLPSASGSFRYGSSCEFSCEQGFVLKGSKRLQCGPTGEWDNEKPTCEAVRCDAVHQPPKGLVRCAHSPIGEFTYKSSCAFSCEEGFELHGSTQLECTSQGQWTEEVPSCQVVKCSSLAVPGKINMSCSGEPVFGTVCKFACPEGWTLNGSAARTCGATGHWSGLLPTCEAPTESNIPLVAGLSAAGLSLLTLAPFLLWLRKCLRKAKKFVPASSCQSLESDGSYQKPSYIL

Nc1ccc(-c2ccc(N)cc2)cc1
not listed: [18]
inactive: all other assays above

CCCCCCCCOC(=O)c1ccccc1C(=O)OCCCCCCCC
not listed: [18]
inactive: all other assays above

c1cc2ccc3cccc4ccc(c1)c2c34
inactive: all assays above
